Rows were chosen to be rich in hits. Some 2% of all compounds tested hit in one or more screens of this group.
EP2 modulator: modulates human prostaglandin E2 receptor EP2 signaling. P43116. induction, % at 25 µM. EP2-expressing cells, cAMP HTRF FRET, PGE2 co-stimulation. 260,000 tested, 0.83% active. AID 940;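 active means compounds whose cAMP rise, as percent of the full-agonist control response, exceeds 60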;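 further: rat C6 glioma line stably carrying human EP2 under a CMV promoter; the protocol text gives 20 µM as final concentration; 100% = response of wells given 1 µM PGE2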
Target sequence (P43116 whole entry, looked up): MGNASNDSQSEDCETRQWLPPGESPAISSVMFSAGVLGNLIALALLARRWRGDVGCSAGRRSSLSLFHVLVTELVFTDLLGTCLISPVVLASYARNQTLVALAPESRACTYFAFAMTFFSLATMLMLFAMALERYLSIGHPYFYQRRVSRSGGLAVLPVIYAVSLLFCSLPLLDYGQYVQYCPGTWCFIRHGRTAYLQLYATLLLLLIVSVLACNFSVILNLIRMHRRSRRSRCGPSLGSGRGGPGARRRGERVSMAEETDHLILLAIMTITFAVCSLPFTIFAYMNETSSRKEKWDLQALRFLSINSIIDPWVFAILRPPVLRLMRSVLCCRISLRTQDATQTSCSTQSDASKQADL
S1P4 agonist: human S1P4 receptor agonism | S1P4-expressing cell line, agonist reporter assay | 220,000 tested, 0.35% active | activation, % at 4.98 µM; in the data active means activation above about 11%;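 further: 0% = DMSO vehicle and 100% = reference agonist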
PGE2 EP2 inh: blocks the human prostaglandin E2 receptor EP2; P43116; C6 glioma cells expressing human EP2, cAMP TR-FRET; cells stimulated with saturating PGE2; inhibition, % at 25 µM; 260,000 tested, 0.52% active;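 active means percent inhibition above 40 after rounding to a whole number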;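 further: rat C6 glioma host cells with rolipram phosphodiesterase inhibitor present; the protocol text gives 20 µM as final concentration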
S1P4 antag: antagonists of human S1P4 receptor; inhibition, % at 4.98 µM; O95977; S1P4-expressing cells, antagonist mode, reporter read-out; 220,000 tested, 0.26% active; in the data active means inhibition above about 29%;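 further: 0% = wells stimulated with agonist and 100% = vehicle wells without agonist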
S1P3 antagonist: antagonists of human S1P3 receptor; Q99500; CHO S1P3 NFAT-BLA reporter, FRET fluorescence, antagonist mode; inhibition, % at 4.98 µM; 170,000 tested, 0.27% active; AID 485;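 active means inhibition above the plate cutoff, the mean inhibition of test wells on that plate plus 3 SD, cut at about 28% in these data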;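 further: cells challenged with S1P at its EC80 of 0.8 µM; blue over green emission ratio from cleaved BLA substrate after 4 h stimulation; 0% = S1P-stimulated wells and 100% = unstimulated DMSO-only wells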
* marks the source's active call; other numbers are inactive results; . = no result given; ! = not confirmed by another sample.

SMILES	EP2 modulator	S1P4 agonist	PGE2 EP2 inh	S1P4 antag	S1P3 antagonist
Cc1ccsc1/C=N/n1c(C2CCCCC2)n[nH]c1=S	44	5	11	-10	5
O/C(=C\Sc1nnc(Cc2ccccc2)o1)c1ccc(Br)cc1	15	1	7	-15	81*
Cc1nnc(NC(=O)CSc2ncccc2-c2nc3ccccc3[nH]2)s1	-27	.	31	.	.
Cc1cc(C)c(NC(=O)/C(=C/c2ccccc2)c2ccccc2)c(C)c1	62*	0	3	-18	-6
COCCn1c(SCC(=O)Nc2ccc(F)c(Cl)c2)nnc1-c1ccoc1C	-20	.	5	.	.
CC1=NNC(=S)NC(C)(C)C1	15	.	11	.	.
Cc1ccccc1OCCn1c(=O)sc2ccccc21	63*!	1	2	11	.
O=c1[nH]c(=S)n(-c2ccccc2F)c(O)c1/C=C1\C=Nc2ccccc21	-99	.	116*	.	.
COCCNC(=S)N(CCCO)Cc1cc2cc(C)cc(C)c2[nH]c1=O	-7	.	14	.	.
N#Cc1c(/N=C/c2ccc(Br)s2)sc2c1CCC2	20	-3	.	-3	.
COc1ccc(/C=C/C(=O)NCCn2c(C)cc3ccccc32)cc1OC	-40	0	114*	6	6
CCC(=O)Nc1cc2c(=O)n(Cc3ccccc3)c(C)nc2cc1N1CCCCC1	25	.	15	.	.
c1cc2c(cnc3cscc32)s1	-48	2	42*	-27	2
N#CC1=C(N)Oc2cc3c(cc2C1c1ccc(Cl)cc1)OCO3 (centres undefined)	-20	0	3	-1	72*
CCOc1ccc(-c2nnc(-c3ccccc3F)o2)cc1OCC	0	.	8	.	.
O=C(/C=C/c1cccnc1)/C=C/c1cccnc1	-68	0	36	98*	-3
CCOC(=O)c1ccc(N2CSC3=C(C#N)C(c4cccs4)CC(=O)N3C2)cc1 (centres undefined)	44	-1	18	-23	96*
Cn1c(=NC(=O)C(C)(C)C)sc2cccc(F)c21	-18	1	8	-3	16
CC(C)CC(c1nnnn1CCc1ccccc1)N1CCN(C(=O)c2ccco2)CC1 (centres undefined)	28	0	13	-2	-5
COc1cc2ncc(C(=O)c3ccccc3)c(N3CCN(Cc4ccccc4)CC3)c2cc1OC	86*	-1	7	5	-14
COc1ccc(-c2nc(N)c3ncn([C@H]4O[C@H](CO)[C@@H](O)[C@@H]4O)c3n2)cc1	11	.	52*	.	.
COc1ccc2[nH]c(=O)c(CN(CCCO)C(=S)NCc3ccco3)cc2c1	-31	.	11	.	.
S=c1[nH]nc(COc2ccccc2)n1Cc1ccccc1	7	-1	7	-17	6
CCN(CC)S(=O)(=O)c1ccc(NC(=O)CSc2ncnc3sc(C)c(C)c23)cc1	34	.	13	.	.
CC(C)(C)c1ccc(S(=O)(=O)/C=C/C#N)cc1	-20	.	97*	.	.
SMILES	EP2 modulator	S1P4 agonist	PGE2 EP2 inh	S1P4 antag	S1P3 antagonist
O=C(CSc1nc2[nH]ncc2c(=O)n1-c1ccccc1Br)NCc1ccco1	19	-1	5	-11	83*
CC(C)(C)OC(=O)N[C@@H](Cc1ccccc1)c1nnc(S(=O)(=O)Cc2ccccc2)o1	17	-4	3	73*	-9
Cc1ccc(NC(=O)N(Cc2cc3cc4c(cc3[nH]c2=O)OCO4)C2CCCC2)cc1	-16	.	13	.	.
NC(=O)c1cn(-c2ccccc2)nc1-c1cc2ccccc2oc1=O	98*	1	0	-8	.
Cc1[nH]nc2c1C(c1ccc(-c3ccccc3C#N)o1)C(C#N)=C(N)O2 (centres undefined)	-33	-1	63*	-1	-52
O=C(c1ccccc1)c1cnc2ccc(Cl)cc2c1N1CCOCC1	17	1	8	-35	-15
Cc1ccc(C2=NN(C(=O)CCC(=O)O)C(c3cc4cccc(C)c4[nH]c3=O)C2)cc1 (centres undefined)	-6	.	18	.	.
CCOc1ccccc1OCC(=O)Nc1nc2ccccc2s1	-33	.	12	.	.
C/C(=N\NC1=NCCN1)c1cn(C2=NCCN2)nc1C	8	.	49*	.	.
Cc1nnc(NC(=O)CSc2nc(Cc3ccccc3)nc3ccccc23)s1	10	.	10	.	.
COc1ccc(C2(NC(=O)c3cnc(N4CCOCC4)nc3)CCCCC2)cc1	-22	.	7	.	.
CC(C)CN1CCc2c(nc(N3CCC(C)CC3)[nH]c2=O)C1	-30	.	.	.	.
Nc1nc2c(nc(Br)n2C2OC3COP(=O)(O)O[C@@H]3C2O)c(=O)[nH]1 (some centres undefined)	11	.	10	.	.
Cc1ccc(-c2nc3cc(N)ccc3o2)c(C)c1	5	1	41*	-5	-7
COc1ccc(CC(=O)NCC2CCN(c3nc(C)cc(C)n3)CC2)cc1	-34	.	7	.	.
O=C(Nc1ccc(C(=O)O)cc1)/C(=C/c1cccc(Br)c1)NC(=O)c1ccco1	63*	1	5	-20	-5
CC(=O)C1=C(O)C(=O)NC1c1cccnc1 (centres undefined)	-9	.	7	.	.
CCCCOc1ccc(-c2nnn(CC(=O)NCc3ccco3)n2)cc1	-9	-2	11	-6	-43
C[N+](C)(C)/N=C/c1ccc(O)c(O)c1	15	.	31	.	.
COc1ccccc1CNC(=O)C1CCCN(c2nc3ccccc3n2C)C1 (centres undefined)	-11	.	4	.	.
CCOc1ccc(N2C(=O)c3ccccc3NC2c2cccc(O)c2)cc1 (centres undefined)	44	.	5	.	.
CC(=O)c1ccc(NC(=O)Nc2ccc3c(c2)N(C)C(=O)CS3)cc1	-26	-2	79*	-29	.
CN1C[C@H](c2ccccc2)C(O)([C@]2(c3ccccc3)CN(C)C[C@H](c3ccccc3)C2=O)[C@H](c2ccccc2)C1 (some centres undefined)	21	.	40*	.	.
CCC(C)(C)NC(=O)CN(Cc1ccco1)C(=O)CNS(=O)(=O)c1ccccc1	4	.	7	.	.
CCc1ccccc1NC(=O)CSc1nc2ccc(OC)cc2cc1C	70*	.	22	.	.
SMILES	EP2 modulator	S1P4 agonist	PGE2 EP2 inh	S1P4 antag	S1P3 antagonist
O=c1c2c(-c3cccs3)csc2[nH]c(=S)n1-c1ccccc1	-1	-1	66*	-8	.
O=C(Nc1nc(=O)c2cccnc2s1)c1ccccc1	-8	.	10	.	.
CCCn1c(=O)c(C(=O)Nc2ccccc2C(=O)OC)c(O)c2ccccc21	63*	-1	6	-6	-23
CCCc1nc2sc3c(=O)[nH]cnc3c2c2c1CCCC2	72*	-1	7	3	-5
Cn1cccc1C(=O)C(=O)Nc1ccc(Cl)cc1	-1	1	18	3	.
Clc1ccc(/C=N/NC(=Nc2ccccc2)c2ccccn2)c(Cl)c1	61*	0	.	-19	.
COC(=O)c1sc2ncn(Cc3ccc(C)cc3)c(=O)c2c1C	3	.	5	.	.
COC(=O)c1cc(-c2ccc(C(c3c(C)[nH][nH]c3=O)c3c(C)[nH][nH]c3=O)o2)ccc1Cl	-72	.	40*	.	.
CCC(C)(C)n1nnnc1C(c1ccncc1)N1CCN(c2cccc(OC)c2)CC1 (centres undefined)	6	1	3	-7	-12
CC(NC(=O)CCCSc1nc(-c2ccco2)cc(C(F)(F)F)n1)c1ccccc1 (centres undefined)	-125	.	42*	.	.

Screening results deposited in PubChem BioAssay by several laboratories.
